Measured values from PubChem BioAssay (Tox21).
Calls of active or inactive are those of the source. Calls come from the whole dose curve; as a rule, active = well fitted curve in the direction sought with a large enough effect in the repeat runs; inconclusive = weak or mixed curves; inactive = flat fitted curve, though single readings scatter.

Assay: qHTS assay to test for compound auto fluorescence at 590 nm (red) in HEK293 cells (AID 720679)
Conditions: red autofluorescence 540/590 nm; series mostly up to 91.3 µM; fluorescence, % of fluorescent control: at the top concentration
From the text: National Center for Advancing Translational Sciences [NCATS]
NIH Chemical Genomics Center [NCGC]
U.S. Environmental Protection Agency [EPA]
National Institutes of Environmental Health Sciences [NIEHS]
National Toxicology Program [NTP]
U.S. Food and Drug Administration [FDA]
Compound auto fluorescence often interferes with screening of the compound library against various biological targets and signaling pathways. Some of these compounds may have fluorophoric properties. Such properties may interfere with the assay outputs resulting in false positives and/or negatives. To decrease such complications and ensure the compound activities are relevant in terms of biological response, the Tox21 10K compound library was screened for auto fluorescence.
From the fluorophores used as reporter signals in our screening assays, the auto fluorescence equivalencies of compounds against three fluorophores have been evaluated: Triamterene, Fluorescein and Rose Bengal sodium for blue, green and red fluorescence, respectively. The fluorescence intensities were measured using Excitation/Emission wavelengths at 405/460nm, 485/535nm and 540/590nm for blue, green and red labels, respectively. This assay includes the red fluorescence data.
Tox21 Assay Protocol Summary:
2,000 HEK293 cells in 5 uL of culture medium containing 10% dialyzed FBS per well were dispensed into black wall/clear bottom 1536-well plates using a Multidrop Combi Dispenser (Thermo Scientific). The assay plates were incubated for 4-5 hr at 37C to allow cell attachment to the well bottom, followed by the transfer of 23 nL compound or DMSO vehicle by a pintool work station (Kalypsys, San Diego, CA). After the assay plates were incubated overnight at 37C and 5% CO2, fluorescence intensities in the assay plates were measured by an Envision (PerkinElmer, Shelton, CT) plate reader using three labels for measuring blue, green and red fluorescence at […] 460, 535 and 590nm respectively.
% is set by controls: 0 for no effect and ±100 for the full control effect.

| Structure (SMILES) | fluorescence, % of fluorescent control | Potency |
| --- | --- | --- |
| CN1C[C@H]2c3ccccc3Oc3ccc(Cl)cc3[C@@H]2C1 | 0.0334% [at 46 µM] (inactive) |  |
| CC(CC=O)c1ccccc1 (stereo not given) | -0.347% (inactive) |  |
| CN(C)c1ccc(C(c2ccccc2)c2ccc(N(C)C)cc2)cc1 | -0.333% (inactive) |  |
| CC(C)(C)Cl | -0.24% [at 95.7 µM] (inactive) |  |
| CCOC(=O)Cc1cccc2ccccc12 | -0.149% (inactive) |  |
| CC(=O)c1cccc([N+](=O)[O-])c1 | 0.298% (inactive) |  |
| C[C@H](CCC(=O)O)[C@H]1CC[C@H]2[C@@H]3CC[C@@H]4C[C@H](O)CC[C@]4(C)[C@H]3C[C@H](O)[C@]12C |  | inactive |
| CCN(CC)CCOC(=O)C(c1ccccc1)C1CCCCC1 (stereo not given) | 0.0053% [at 46 µM] (inactive) |  |
| C/C(=C(\CCOP(=O)(O)O)SC(=O)c1ccccc1)N(C=O)Cc1cnc(C)nc1N | 0.166% [at 18.6 µM] (inactive) |  |
| CCC(CC)Nc1ccc(C)c(C)c1 | -0.277% (inactive) |  |
| CCOCC(O)COc1ccc(NC(=O)CC[S+](C)C)cc1 (stereo not given) | 0.0076% [at 46 µM] (inactive) |  |
| c1cc(CCCc2ccncc2)ccn1 | -0.537% (inactive) |  |
| C=C1C(=C/C=C2\CCC[C@]3(C)[C@@H]([C@H](C)/C=C/[C@@H](O)C4CC4)CC[C@@H]23)C[C@@H](O)C[C@@H]1O | -0.136% [at 46 µM] (inactive) |  |
| OC(C#CCN1CCCC1)(c1ccccc1)c1ccccc1 | -0.266% [at 46 µM] (inactive) |  |
| O=C(O)c1ccc(S(=O)(=O)O)cc1C(=O)O | -0.115% (inactive) |  |
| NCC(=O)CCC(=O)O | 0.0897% [at 46 µM] (inactive) |  |
| CC(C)CC(=O)C1C(=O)c2ccccc2C1=O | -0.701% (inactive) |  |
| C[N+]1(C)CCC(OC(=O)C(O)(c2ccccc2)C2CCCC2)C1 (stereo not given) |  | inactive |
| CC(COCCO)OCCO (stereo not given) | -0.314% (inactive) |  |
| CC(C)(C)OCC1CO1 (stereo not given) | 0.0648% [at 95.7 µM] (inactive) |  |

| Structure (SMILES) | fluorescence, % of fluorescent control | Potency |
| --- | --- | --- |
| S=C([S-])NCCNC(=S)[S-].[Mn+2] | -0.14% (inactive) |  |
| CCOC(=O)C1=C[C@]2(CC)CCCN3CCc4c(n1c1ccccc41)[C@@H]32 |  | inactive |
| CNC(=O)CN(CCN(CCN(CC(=O)[O-])CC(=O)NC)CC(=O)[O-])CC(=O)[O-].O.[Gd+3] |  | inactive |
| O=[N+]([O-])c1ccc(NCCO)c(OCCO)c1 | 0.293% (inactive) |  |
| CN1CCC(=C2c3ccccc3Sc3ccccc32)CC1 | -1% [at 46 µM] (inactive) |  |
| O=C(O)c1nc(Cl)c(Cl)c(Cl)c1Cl | -0.482% (inactive) |  |
| CCCCC(CC)COC(=O)COc1ccc(Cl)cc1Cl (stereo not given) | -0.183% [at 95.7 µM] (inactive) |  |
| O=C1[C@H]2CCCC[C@H]2C(=O)N1CCCCN1CCN(c2nsc3ccccc23)CC1 | 0.0777% [at 46 µM] (inactive) |  |
| Cc1cc(C(=O)O)ccc1[N+](=O)[O-] | -0.591% (inactive) |  |
| CN(C)CCN(Cc1ccc(Cl)cc1)c1ccccn1 | -0.0077% [at 18.6 µM] (inactive) |  |
| N=c1ccn2c(n1)O[C@H]1[C@H](O)[C@@H](CO)O[C@H]12 |  | inactive |
| OCc1cc(C(O)CNCCCCCCOCCCCc2ccccc2)ccc1O (stereo not given) |  | inactive |
| O=C1OC(CN2CCOCC2)CN1/N=C/c1ccc([N+](=O)[O-])o1 (stereo not given) | 0.088% [at 18.6 µM] (inactive) |  |
| CC1=CC[C@H](C(C)C)C=C1 | 0.0258% (inactive) |  |
| COc1ccc(-c2nc3ccc(C4=NNC(=O)CC4C)cc3[nH]2)cc1 (stereo not given) | 0.0151% [at 46 µM] (inactive) |  |
| O=C(O)CC(=O)C(=O)O | -0.142% (inactive) |  |
| CC[N+]1(CC)CCC(=C(c2ccccc2)c2ccccc2)C1C (stereo not given) | 0.137% [at 46 µM] (inactive) |  |
| C[C@@H]1C[C@H]2O[C@@]3(O[C@@H]2C(C)(C)O)[C@H](O)[C@@]2(C)[C@@H]4CC[C@H]5C(C)(C)[C@@H](O[C@@H]6OC[C@@H](O)[C@H](O)[C@H]6O)CC[C@@]56C[C@@]46CC[C@]2(C)[C@@H]13 | 0.408% (inactive) |  |
| Cc1oc2c(NC(=O)c3c(Cl)cccc3Cl)cccc2c1C(C)(C)O | -0.347% (inactive) |  |
| NCc1ccccc1Sc1ccccc1CO | 0.0945% [at 46 µM] (inactive) |  |
